Test results from PubChem BioAssay AID602350 (Broad Institute, 2012).
Entries with a potency or affinity are not part of this list. The source made the active and inactive calls.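 How the source made its calls: active means absorbance falls by 30% or more versus neutral controls, with a potency fitted within twice the top valid dose; inconclusive means no clear call, values can overlap the other calls; inactive means change opposite to expected direction, plus the rest.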

Biological target: Protein disulfide-isomerase (Homo sapiens) (UniProt P07237)
Sequence (P07237 whole entry, looked up): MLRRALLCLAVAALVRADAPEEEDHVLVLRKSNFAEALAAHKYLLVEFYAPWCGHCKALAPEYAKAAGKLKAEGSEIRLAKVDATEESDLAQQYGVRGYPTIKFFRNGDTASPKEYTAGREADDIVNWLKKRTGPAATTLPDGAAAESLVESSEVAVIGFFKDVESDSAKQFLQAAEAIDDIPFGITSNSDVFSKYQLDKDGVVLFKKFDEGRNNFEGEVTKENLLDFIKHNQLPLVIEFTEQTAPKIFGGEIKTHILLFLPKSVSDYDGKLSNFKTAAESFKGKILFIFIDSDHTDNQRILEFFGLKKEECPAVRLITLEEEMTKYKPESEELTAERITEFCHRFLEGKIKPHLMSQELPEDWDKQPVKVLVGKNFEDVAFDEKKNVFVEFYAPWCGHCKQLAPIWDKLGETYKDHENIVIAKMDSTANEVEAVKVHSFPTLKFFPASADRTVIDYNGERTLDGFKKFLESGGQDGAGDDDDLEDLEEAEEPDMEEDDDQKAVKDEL
Test: inhibition of PDI-driven insulin aggregation – biochemical, turbidity, absorbance, cherry-picked samples, dose response (AID 602350)
Settings: recombinant PDI insulin aggregation, absorbance 650 nm, 90 min; series mostly up to 19.5 µM

outcome, inactive:
NC(=O)c1ccc(NC(=O)COC(=O)c2ccc(Br)c(S(=O)(=O)N3CCOCC3)c2)cc1
COc1ccc(CN(C)C[C@@H]2Oc3ccc(NC(=O)Nc4ccccc4)cc3CC(=O)N([C@H](C)CO)C[C@@H]2C)cc1
CC1(C(=O)NS(=O)(=O)c2ccccc2Cl)CCN1C(=O)c1ccccc1CCc1ccccc1 (centres undefined)
O=C(Nc1nc2ccccc2s1)c1cccc(S(=O)(=O)N2CCc3ccccc32)c1
COc1ccc(C2c3ccc(O)cc3Oc3ncn4nc(-c5cccnc5)nc4c32)cc1OC (centres undefined)
C[C@@H]1CN([C@@H](C)CO)C(=O)c2cc(NC(=O)Cc3cn(C)c4ccccc34)ccc2O[C@@H]1CN(C)S(=O)(=O)c1ccc(F)cc1
O=C(Nc1ccccc1)c1cc(C2CCCCN2C(=O)c2ccccc2)on1 (centres undefined)
CC12CCC3c4ccc(O)cc4CCC3C1CCC2=O (centres undefined)
COc1cccc(-n2ccnc2SCC(=O)Nc2cc(OC)ccc2OC)c1
Cc1ccc(-c2cc(C(=O)NNC(=O)c3csc(N4CCOCC4)n3)c3ccccc3n2)cc1
CCOC(=O)C1(CCOc2ccccc2)CCN(Cc2ccc(OC)cc2)CC1
Cc1noc(C)c1S(=O)(=O)Nc1ccc2c(c1)CC(=O)N([C@H](C)CO)C[C@@H](C)[C@H](CN(C)S(=O)(=O)c1ccc(F)cc1)O2
C[C@@H](CN1C2=NC[C@H](Cc3ccc(O)cc3)N2C[C@H]1Cc1ccc(O)cc1)NC(=O)CCC1CCCCC1
O=C1N[C@@H](Cc2c[nH]c3ccccc23)COC(=O)[C@H](Cc2ccc(F)cc2)C/C=C\C[C@H]1CC(=O)N(CCO)Cc1ccccc1
CCCCNC(=O)N1CCN(C(=O)C2CCCO2)CC1 (centres undefined)
COc1ccc(/C=C2\Sc3ccc(C(=O)NCCCN4CCCC4)cc3N(C)C2=O)cc1OC
CCOC(=O)C(C)c1n[nH]c(=O)c2ccccc12 (centres undefined)
NC1=NC[C@H](Cc2ccc(O)cc2)N1CC1CCCCC1
O=C(/C=C/c1ccc(N2CCCCC2)c([N+](=O)[O-])c1)c1ccc(O)cc1
CC(=O)Nc1cccc(NC(=O)CCc2ccccc2)c1
O=C(CCN1C(=O)C2C3C=CC(C4CC34)C2C1=O)Oc1ccccc1 (centres undefined)
CCOC(=O)c1c(CN2CCN(C)CC2)n(C)c2cc(Br)c(OC)cc12
C=CCn1c(C(CCCC)CC(O)COCC(C)C)n[nH]c1=S (centres undefined)
CCOc1ccc2[nH]c(=O)c(CN(CCO)C(=O)CC)cc2c1
O=C(COC(=O)c1ccccc1NC(=O)c1ccco1)NCCC1=CCCCC1
NC(=O)c1nsc(C(=O)N(CC(=O)NCc2ccc(F)cc2)Cc2ccco2)c1N
CCN1CCN(Cc2ccc(NC(=O)c3cc(NC(=O)c4cc(-c5ccc(OC)cc5)n[nH]4)cc(OC)c3)cc2C(F)(F)F)CC1
O=C(Nc1oc2ccccc2c(=O)c1-c1ccc(Cl)cc1)c1ccco1
CCOC(=O)C1(Cc2ccc(O)cc2)NC(c2ccccc2F)C2C(=O)N(C)C(=O)C21 (centres undefined)
COC(=O)C(Cc1ccc(O)cc1)N1Cc2ccccc2C1=O (centres undefined)
COc1ccc(Oc2ccc(/C=C/C(=O)c3ccc(O)cc3)cc2[N+](=O)[O-])cc1
CC[C@]12c3[nH]c4cc(-c5ccco5)ccc4c3CCN1C(=O)[C@@H](CC(=O)NCc1ccc(OC)c(OC)c1)C[C@@H]2C(=O)N1CCN(C(=O)C2CC2)CC1
C[C@]12CC[C@@H]3c4ccc(O)cc4C(=O)C[C@H]3[C@@H]1CC[C@@H]2O
CCOc1ccc(/C=N/OC(C)C(=O)NCc2ccc3c(c2)OCO3)cc1 (centres undefined)
CCOC(=O)c1c(-c2ccccc2)oc2cc(Br)c(O)cc12
COc1ccc(OCCN2CCC(C(=O)NC(c3ccsc3)c3ccccc3C)CC2)cc1 (centres undefined)
O=C(NN1CC(C(=O)OCc2ccccc2F)CC1=O)c1ccccc1 (centres undefined)
Cc1ccc(C)c(NS(=O)(=O)c2c(C)nn(C)c2C)c1
CSc1cccc(NC(=O)CN(C)S(=O)(=O)c2ccc(F)cc2)c1
